RTF Ca sens act – cardiac RTF calcium sensitivity activators, primary screen, biochemical, IANBD-TnC fluorescence, EC20 calcium; activation, % at 7.2 µM; AID 493008, 2010; IANBD-labeled TnC RTF fluorescence at EC20 calcium; 0% EC20 calcium, 100% full calcium; 340,000 tested, 0.24% active; Troponin I, cardiac muscle (Homo sapiens) + Troponin T, cardiac muscle (Homo sapiens) + …;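 active means activation above the mean over all tested compounds plus 3 SD, cut at about 30% in these data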;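 further: rise in fluorescence read as greater calcium sensitivity of cardiac thin filaments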
CRFR2-BP antag – antagonists of CRF-BP/CRF-R2 complex, primary screen, cell-based, HEK293, calcium dye fluorescence, uHTS | 350,000 tested, 0.59% active | AID 588475, 2011 | inhibition, % at 11.8 µM | CRF-induced calcium fluorescence;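 active means inhibition of the ligand-induced calcium signal above about 50% at the single tested concentration, limit read from the data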
RTF Ca sens inh – cardiac RTF calcium sensitivity inhibitors, primary screen, biochemical, IANBD-TnC fluorescence, EC70 calcium; inhibition, % at 7.15 µM; AID 493244, 2011; IANBD-labeled cardiac RTF, Ca2+ fluorescence; 340,000 tested, 0.12% active; Troponin I, cardiac muscle (Homo sapiens) + Troponin T, cardiac muscle (Homo sapiens) + …;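 active means inhibition above the mean inhibition of all tested compounds plus 3 SD, cut at about 17% in these data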;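 further: assay run at fixed EC70 calcium of 1.6 mM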
CRFR2-BP ag – agonists of CRF-BP/CRF-R2 complex, primary screen, cell-based, HEK293, calcium dye fluorescence, uHTS; activation, % at 13.2 µM; calcium dye fluorescence (FLIPR); percent of saturating CRF peptide response; 350,000 tested, 0.46% active; AID 588473, 2011; CRF-binding protein / CRF receptor 2 complex (human);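 active means activation of at least 50%, plus an integration ratio under a set limit after plate pattern correction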
TMEM16A inh – TMEM16A chloride channel inhibitors, primary screen, cell-based, HTS. Anoctamin-1 (Mus musculus), Q8BHY3. 310,000 tested, 1.2% active. HEK293 TMEM16A/YFP iodide influx fluorescence, ionomycin. normalized B-score (activity score, 25-100; higher = stronger inhibition) at 10 µM;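 active means ratio plate-corrected score three or more library SD toward inhibition, starting fluorescence score within five deviations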;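 further: score derived from kinetic fluorescence span divided by baseline fluorescence per well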
TMEM16A act – TMEM16A chloride channel activators or potentiators, primary screen, cell-based, HTS; HEK293 TMEM16A/YFP-H148Q/I152L, iodide quench fluorescence; hits give low values; B-score at 10 µM; 340,000 tested, 0.3% active; AID 623877, 2012;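 active means fluorescence-ratio B-score plate-corrected deviation score at least 3 library SD below zero, with starting fluorescence score within 5 deviations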;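 further: channel opened by trigger with iodide after compound preincubation; score built on the fluorescence ratio of max minus min over baseline; more negative score means more quench and so TMEM16A activation or potentiation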
TMEM16A reconf – TMEM16A chloride channel inhibitors, confirmation, cell-based, re-confirmation | HEK293 TMEM16A/YFP-H148Q, iodide quench fluorescence; ionomycin added to raise cell calcium | shares compounds with TMEM16A inh | AID 652189, 2013 | 2,300 tested, 39% active | inhibition, % at 10 µM;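 active means mean duplicate percent inhibition, scaled so buffer wells are 0 and the reference blocker 100, over three buffer SD above buffer mean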
TMEM16A Ca cntr – calcium mobilization in TMEM16A/YFP HEK293 cells, confirmation, counter-screen for TMEM16A inhibitor project; shares compounds with TMEM16A inh; calcium response (% of ionomycin), % at 10 µM; AID 652231, 2013; Fluo4 calcium mobilization; 2,300 tested, 2% active;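 active means duplicate-averaged calcium signal over 20% of the ionomycin maximum, relative to buffer baseline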;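 further: each well's signal is peak minus trough fluorescence divided by its pre-addition baseline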
YFP-HEK293 quench – iodide YFP quench changes in parental YFP-HEK293, counter-screen for TMEM16A inhibitor project, cell-based. AID 652233, 2013. shares compounds with TMEM16A inh. 2,300 tested, under 10 active. YFP ratio F(max-min)/F0 at 10 µM. ionomycin;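 active means yellow fluorescent protein signal ratio exceeding the buffer control mean by over 5 SD of those controls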;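 further: ratio is mean of duplicate wells from kinetic YFP trace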
ClC-1 rat inh – ClC-1 chloride channel inhibition, selectivity assay for TMEM16A inhibitor project, cell-based, voltage-dependent ClC-1; shares compounds with TMEM16A inh; 2,300 tested, under 10 active; ratio percent, % at 10 µM; CHO ClC-1-YFP, iodide influx fluorescence quench; iodide control reads 0, buffer control 100;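 active means duplicate-mean ratio percent above the mean of iodide-only control wells, which defines zero, plus 5 of their SD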;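 further: higher percent means stronger block of ClC-1 iodide influx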
Each line names hits and unclear results; the compound was inactive in the other large screens (follow-up assays come after a bar, where shown). Only some compounds are listed: those with a hit (about 2.4% of all), similar ones and a draw of the others.

Cc1ccc(-c2nc3cccnc3o2)cc1NC(=O)COc1ccc(C(C)(C)C)cc1	TMEM16A inh 25 | TMEM16A reconf inactive | TMEM16A Ca cntr 21.0% | YFP-HEK293 quench inactive | ClC-1 rat inh inactive
Cc1nnc2c3ccccc3c(-c3ccc(O)cc3)nn12	TMEM16A inh 25 | TMEM16A reconf inactive | TMEM16A Ca cntr inactive | YFP-HEK293 quench inactive | ClC-1 rat inh inactive
NC(=O)CC(c1ccccc1)c1ccc2c(c1)OCO2 (configuration not stated)	none
O=S(=O)(Nc1ccc(C(F)(F)F)cn1)c1ccccc1	none
O=C(CCNC(=O)c1ccc([N+](=O)[O-])cc1)Nc1cccc(S(=O)(=O)N2CCOCC2)c1	none (no result: TMEM16A inh)
NC(=O)C1CCN(C2=C(Cl)C(=O)c3ccccc3C2=O)CC1	TMEM16A inh 100 | TMEM16A reconf 28% | TMEM16A Ca cntr inactive | YFP-HEK293 quench inactive | ClC-1 rat inh inactive
COC(=O)CCCCCN1C(=O)NC(c2ccccc2)C(C(=O)OCc2ccccc2)=C1C (configuration not stated)	TMEM16A inh 25 | TMEM16A reconf 16% | TMEM16A Ca cntr inactive | YFP-HEK293 quench inactive | ClC-1 rat inh inactive
O=C(CCl)Nc1ccc(Oc2cnc3ccccc3n2)cc1	none
COc1ccc(/C=C2/SC(=S)N(Cc3ccccc3)C2=O)cc1O	none
Cc1cccc(NC(=S)NCCSc2ccc(Cl)cc2)c1	TMEM16A inh 100 | TMEM16A reconf 71.5% | TMEM16A Ca cntr inactive | YFP-HEK293 quench inactive | ClC-1 rat inh inactive
Cc1ccc(NCC(=O)Nc2cccc(F)c2)cc1S(=O)(=O)N1CCCCCC1	TMEM16A inh 100 | TMEM16A reconf 34.0% | TMEM16A Ca cntr inactive | YFP-HEK293 quench inactive | ClC-1 rat inh inactive
COC(=O)CC1SC(=O)NC1=Nc1ccc(O)cc1 (configuration not stated)	none
Cc1cc(C(=O)OC(C)C(=O)Nc2nc(-c3ccccc3)cs2)c(C)o1 (configuration not stated)	TMEM16A inh 25 | TMEM16A reconf inactive | TMEM16A Ca cntr inactive | YFP-HEK293 quench inactive | ClC-1 rat inh inactive
CCC1=NN(C(=O)c2ccccc2O)C(O)(c2ccccc2)C1 (configuration not stated)	TMEM16A inh 25 | TMEM16A reconf inactive | TMEM16A Ca cntr inactive | YFP-HEK293 quench inactive | ClC-1 rat inh inactive
N#CC1=C(SCC(=O)NC2CC2)NC(=O)C(C#N)C12CCCCC2 (configuration not stated)	none
CCc1cc(/C(Cc2ccccn2)=N\O)c(O)cc1O	none
COc1cc(/C=C2\SC(=S)N(NC(=O)c3cccnc3)C2=O)ccc1O	none
Cc1cccc(N2CCN(C(=O)c3cc4c(=O)n(C)c5ccccc5c4n3C)CC2)c1C	none
COc1cc(C(=O)ON=C2C(C)=CC(=O)C=C2C)cc(OC)c1OC	TMEM16A inh 100 | TMEM16A reconf inactive | TMEM16A Ca cntr inactive | YFP-HEK293 quench inactive | ClC-1 rat inh inactive
O=C(CC1Sc2ccccc2NC1=O)OCc1cc(=O)oc2cc(O)ccc12 (configuration not stated)	TMEM16A inh 25 | TMEM16A reconf 32% | TMEM16A Ca cntr inactive | YFP-HEK293 quench inactive | ClC-1 rat inh inactive
CC(C)(C)OC(=O)NCCc1nnc(SCC(=O)Nc2cccc(Cl)c2)o1	none
CCN(C(=O)Cc1c(C(=O)O)[nH]c2ccccc12)c1cc(OC)ccc1OC	TMEM16A inh 100 | TMEM16A reconf inactive | TMEM16A Ca cntr inactive | YFP-HEK293 quench inactive | ClC-1 rat inh inactive
CNC(=O)/C(C#N)=C/c1cn(CC(=O)OC)c2ccccc12	none
CCOCC(=O)Nc1cc(C(=O)Nc2cc(C)cc(C)c2)ccc1Cl	none (no result: RTF Ca sens act, CRFR2-BP antag, RTF Ca sens inh, CRFR2-BP ag, TMEM16A act)
CCN(CC)C(=O)Cc1ccccc1	none
CCCCOc1ccc(/C=C/C(=O)NC2=Nc3ccccc3NC(C)=C2C(=O)OCC)cc1OC	none
COc1cccc(N2CCN(c3ncnc4c3cnn4-c3ccc(C)cc3C)CC2)c1	TMEM16A inh 100 | TMEM16A reconf 32% | TMEM16A Ca cntr inactive | YFP-HEK293 quench inactive | ClC-1 rat inh inactive
CCCc1cc(=O)[nH]c(SCC(=O)c2ccc3c(c2)OCCO3)n1	none
C=CCn1c(SCC(=O)Nc2ccc(-c3nc4ccc(C)cc4s3)cc2)nnc1-c1ccccc1	none
CC(NC(=O)Nc1cccc([N+](=O)[O-])c1)(C(F)(F)F)C(F)(F)F	TMEM16A inh 100 | TMEM16A reconf inactive | TMEM16A Ca cntr inactive | YFP-HEK293 quench inactive | ClC-1 rat inh inactive
O=C(Nc1ccc(F)cc1)Nc1ccc(N2CCCC2)c(S(=O)(=O)Nc2ccccc2Cl)c1	none
COc1ccc(NC(=O)CCOc2ccccc2C)cc1S(=O)(=O)N1CCCCC1	TMEM16A inh 25 | TMEM16A reconf inactive | TMEM16A Ca cntr inactive | YFP-HEK293 quench inactive | ClC-1 rat inh inactive
CCC(C)(C)C(=O)Nc1ncc(S(=O)(=O)c2ccc([N+](=O)[O-])cc2)s1	TMEM16A inh 25 | TMEM16A reconf 28.5% | TMEM16A Ca cntr inactive | YFP-HEK293 quench inactive | ClC-1 rat inh inactive
